Screening data as filed in PubChem.
VCAM1 TNFa pot = TNF alpha stimulated VCAM1 expression potentiation; HUVEC TNFa-stimulated VCAM-1 immunofluorescence, high-content imaging; scaled per plate to unstimulated/TNFa-only wells; activation, % at 2 µM; 93,000 tested, 0.19% active; AID 808;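 active means activation above the screen mean plus 3 SD, with well images confirming the hit on visual review, cut at about 28% in these data, passing the limit was not always enough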;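 further: signal is the number of cytoplasmic VCAM-1 stained grains per positive cell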
VCAM1 pot confirm = potentiators of TNFa-induced VCAM1 expression, confirmation, imaging, HUVEC, triplicate retest; shares compounds with VCAM1 TNFa pot; HUVEC TNFa-stimulated VCAM-1 immunofluorescence imaging; activation, % at 2 µM; 230 tested, under 10 active; AID 1034;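 active means activation above 30% in triplicate retests at 2 µM, then confirmed by visual review of the well images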;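 further: scaled per plate between unstimulated and TNFa-stimulated DMSO control wells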
Active calls of the source: *. The entries come from a sample that favours hits as a whole.

SMILES	VCAM1 TNFa pot	others
COc1ccc(/C=C2\C(=N\O)C3CCN2CC3)cc1	12.1
COC(=O)c1cc2c(s1)=NC=NP=2(N1CCOCC1)N1CCOCC1	-7.9
Cc1cc(C=O)c(C)n1CC1CCCO1 (stereo unspecified)	2.3
CS(=O)(=O)N1CCCC(C(=O)N2CCC3(CC2)OCCO3)C1 (stereo unspecified)	-0.7
CCCCC(=O)C1C(=O)NC(=O)NC1=O	5.4
Cc1ccc(C2(O)CC(C)N(C)CC2C)cc1 (stereo unspecified)	-7.1
O=C1CN(C(=O)CN2CCCCC2)C(c2ccccc2)c2cc(Br)ccc2N1 (stereo unspecified)	-45.7
Cc1cc(C)c(NC2=NCCCS2)c(C)c1	13.5
Cc1ccc(-c2nc3ccccc3c(=O)n2-c2nccs2)cc1	55.9*	VCAM1 pot confirm=-17.4
CCOP(=S)(OCC)c1ccc(N(C)C)cc1	10.0
CC(Cc1ccccc1)NC(=O)NC(C)Cc1ccccc1 (stereo unspecified)	33.1*	VCAM1 pot confirm=-16.4
Cc1occc1C(=O)N1CCC2(CC1)OCCO2	-4.7
O=C(Nc1ccccc1OC(=O)N1CCOCC1)N1CCOCC1	-36.8
COc1ccc(OP(=O)(Nc2ccccc2)Nc2ccccc2)cc1	5.4
CCC12CN3CCN(CC(C3)/C1=N\O)C2	8.1
CC1CCC(NCC(O)c2ccccc2)CC1 (stereo unspecified)	15.9
C=CCn1c(O)c(C(C)=NCc2cc(OC)cc(OC)c2)c(=O)[nH]c1=O	-6.9
CCOC(=O)c1[nH]c(C)c(C(=O)N2CCC3(CC2)OCCO3)c1C	116.7*	VCAM1 pot confirm=-9.3
COc1ccc(Cl)cc1NC1=NCC(C)S1 (stereo unspecified)	-0.2
C/C(Cl)=C/CC1(CN2CCCC2=O)C(=O)NC(=O)NC1=O	106.0*	VCAM1 pot confirm=-14.9
